Assay results from PubChem BioAssay (NCI).
The panel holds about 83,000 compounds, 20% with a hit somewhere; the sample as a whole holds those more often.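 Single-dose data. Exposure time 48 hours. Values below 10 considered active.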 A number with no mark means an inactive call. Activity calls are given as the source filed them.

These molecules were tested on NCI-H322M lung (assay: NCI-60 one-dose screen, 48 h (100 = growth as untreated, 0 = no growth, -100 = all killed)). Conditions: 10 µM unless noted.

| Structure (SMILES) | growth |
| --- | --- |
| c1cc2[nH]ncc2cc1-c1nc2ccc3[nH]ncc3c2c2c1CCC2 | 58% |
| CCOC(=O)C1=C(C)NC(C)=C(C(=O)OCC)C1(C)C | 107% |
| CCOC(=O)c1ccc2c(c1)nc(-c1ccc(OCc3ccccc3)c(OC)c1)n2-c1cc(C(C)(C)C)[nH]n1 | 92.8% |
| O=C1/C(=C/c2ccc(Cl)cc2)CN(C(=O)CCN2CCC(=NO)CC2)C/C1=C\c1ccc(Cl)cc1 | -75% (active) |
| Cc1ccc(S(=O)(=O)NCCNc2cc(-c3cn(C(C)(C)C)nc3-c3cccc(O)c3)ccn2)cc1 | 82.2% |
| CC(C)CC1NC(C)(C)CO1 (centres undefined) | 121% |
| Cc1ccc(C(=O)C2=Cc3cc4ccccc4n3Cc3cnnn32)cc1 | 95.9% |
| Brc1ccc(-c2[nH]ncc2-c2c[nH]c3ccccc23)cc1 | 99.7% |
| CCn1c2ccccc2c2cc(NC(=O)Nc3ccc([N+](=O)[O-])cc3C)ccc21 | 77.8% |
| N=c1ccc2nc3ccc(N)cc3sc-2c1 | 51.6% |
| CCOC(=O)/C(C#N)=C1/C(=O)Nc2ccccc21 | 127% |
| O=[N+]([O-])c1ccc(Sc2ncccn2)c([N+](=O)[O-])c1 | 97.7% |
| O=C(O)C1CCCN1 (centres undefined) | 124% |
| OCc1ncc(-c2ccccc2)s1 | 173% |
| Oc1ccc2cc(Br)ccc2c1-c1c(O)ccc2cc(Br)ccc12 | 57.1% |
| COc1ccc(/C=C2\Oc3cc(OCCCN4CCCC4)ccc3C2=O)c(OC)c1 | 94.6% |
| CC(=O)Nc1ccc(/C=C/C(=O)c2ccccc2)cc1 | 120% |
| CC1CCC(C)N(C)C1 (centres undefined) | 100% |
| O=Nc1c(-c2cccc([N+](=O)[O-])c2)nc2ncccn12 | 120% |
| COc1cc2c(=O)n(C3CCCCCC3)c3c4cc[nH]c4ncc3c2cc1OC | 89.2% |
| CN1C(=O)N(C)C2C1NN=c1s/c(=C\C=C\c3ccccc3)c(=O)n12 (centres undefined) | 68.4% |
| O=C1c2ccccc2-c2ccccc2C1(Cl)Cl | 86.7% |
| CC(C)(C)n1cc(-c2ccnc(NCCCNS(=O)(=O)c3ccc(Br)cc3)c2)c(-c2cccc(O)c2)n1 | 30.9% |
| O=C(Nc1ccncc1)C(=O)c1cn(S(=O)(=O)c2ccccc2F)c2ccccc12 | 97.2% |
| Nc1cccc(-c2nc3sccn3c2-c2ccnc(NCCNS(=O)(=O)c3ccc(C(F)(F)F)cc3)n2)c1 | 42.4% |

What follows are molecules tested on HOP-62 NSCLC in the same assay as above. Conditions: 10 µM unless noted.

| Structure (SMILES) | growth |
| --- | --- |
| CC(C)(C)n1cc(-c2ccnc(NCCCNS(=O)(=O)c3cccc(F)c3)c2)c(-c2cccc(O)c2)n1 | 73.8% |
| Cc1ccc(N2CCN(C(C)C(N)=O)CC2)cc1 (centres undefined) | 109% |
| NC(N)=N/N=C/c1ccc(-c2ccc(-c3cc(Cl)cc(Cl)c3)s2)cc1 | 25.2% |
| Cc1ccc2nc(-c3cc4c([nH]c5ccccc54)c(-c4ccc(F)c(F)c4)n3)[nH]c2c1 | 79.8% |
| CNc1ccc(Br)c2c1C(=O)c1ccccc1C2=O | 107% |
| O=C(O)c1cn(C2CC2)c2cc(N3CCN(C(=O)/C=C/c4ccc(Cl)cc4)CC3)c(F)cc2c1=O | 80.8% |
| CCC1=CCC[C@@]2(C)CCC[C@@]3(C)CCCC(C)(C)[C@]1([O-])[O+]32 | 104% |
| O=c1[nH]c(-c2ccccc2)nc(CN2CCCCC2)c1O | 112% |
| Cc1ccc(Nc2nnc(-c3ccc(Cl)cc3)o2)c(C)c1 | 81.8% |
| O=C(N/N=C/C=C\c1ccccc1)C(=O)N/N=C/C=C/c1ccccc1 | 107% |
| COc1cc(-c2nc(N=Nc3c(O)[nH]c4ccc(Br)cc34)[nH]c(=O)c2C#N)cc(OC)c1OC | 105% |
| O=C(NNC(=O)N1c2ccccc2C=Cc2ccccc21)c1ccc2ccccc2c1 | 99.1% |
| COc1cccc(-c2nc3sccn3c2-c2ccnc(NCCCNS(=O)(=O)c3ccc(C(F)(F)F)cc3)c2)c1 | 91.3% |
| c1cc(C2=N[C@@H]3c4ccccc4C[C@@H]3O2)nc(C2=N[C@@H]3c4ccccc4C[C@@H]3O2)c1 | 100% |
| c1cc2[nH]ncc2cc1-c1nc2ccc3[nH]ncc3c2c2c1CCC2 | 47.6% |
| CCOC(=O)C1=C(C)NC(C)=C(C(=O)OCC)C1(C)C | 102% |
| CCOC(=O)c1ccc2c(c1)nc(-c1ccc(OCc3ccccc3)c(OC)c1)n2-c1cc(C(C)(C)C)[nH]n1 | 91.4% |
| O=C1/C(=C/c2ccc(Cl)cc2)CN(C(=O)CCN2CCC(=NO)CC2)C/C1=C\c1ccc(Cl)cc1 | -80.1% (active) |
| Cc1ccc(S(=O)(=O)NCCNc2cc(-c3cn(C(C)(C)C)nc3-c3cccc(O)c3)ccn2)cc1 | 93.3% |
| CC(C)CC1NC(C)(C)CO1 (centres undefined) | 95.9% |

| Structure (SMILES) | growth |
| --- | --- |
| Cc1ccc(C(=O)C2=Cc3cc4ccccc4n3Cc3cnnn32)cc1 | 87.4% |
| Brc1ccc(-c2[nH]ncc2-c2c[nH]c3ccccc23)cc1 | 111% |
| CCn1c2ccccc2c2cc(NC(=O)Nc3ccc([N+](=O)[O-])cc3C)ccc21 | 49.4% |
| N=c1ccc2nc3ccc(N)cc3sc-2c1 | 15% |
| CCOC(=O)/C(C#N)=C1/C(=O)Nc2ccccc21 | 104% |
| O=[N+]([O-])c1ccc(Sc2ncccn2)c([N+](=O)[O-])c1 | 94.6% |
| O=C(O)C1CCCN1 (centres undefined) | 98.5% |
| OCc1ncc(-c2ccccc2)s1 | 96.9% |
| Oc1ccc2cc(Br)ccc2c1-c1c(O)ccc2cc(Br)ccc12 | 72.2% |
| COc1ccc(/C=C2\Oc3cc(OCCCN4CCCC4)ccc3C2=O)c(OC)c1 | 101% |
| CC(=O)Nc1ccc(/C=C/C(=O)c2ccccc2)cc1 | 97.1% |
| CC1CCC(C)N(C)C1 (centres undefined) | 107% |
| O=Nc1c(-c2cccc([N+](=O)[O-])c2)nc2ncccn12 | 100% |
| COc1cc2c(=O)n(C3CCCCCC3)c3c4cc[nH]c4ncc3c2cc1OC | 59% |
| CN1C(=O)N(C)C2C1NN=c1s/c(=C\C=C\c3ccccc3)c(=O)n12 (centres undefined) | 67.3% |
| O=C1c2ccccc2-c2ccccc2C1(Cl)Cl | -98% (active) |
| CC(C)(C)n1cc(-c2ccnc(NCCCNS(=O)(=O)c3ccc(Br)cc3)c2)c(-c2cccc(O)c2)n1 | 46.8% |
| O=C(Nc1ccncc1)C(=O)c1cn(S(=O)(=O)c2ccccc2F)c2ccccc12 | 38.4% |
| Nc1cccc(-c2nc3sccn3c2-c2ccnc(NCCNS(=O)(=O)c3ccc(C(F)(F)F)cc3)n2)c1 | 49.6% |
